Experimental data reported in PubChem BioAssay (NCI).
This is part of a sample that, as a whole, favours compounds with a hit. Of some 83,000 tested, about 20% had one in any assay.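 Plates (96-well) were seeded with cells, treated with compound at one concentration, and incubated for 48 hours before percent growth was determined.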 Unmarked numbers belong to inactive results. The source made the active and inactive calls. Rule for the calls: active = growth percent below 10; inactive = the rest.

Experiments:
Assay in all cases: NCI-60 one-dose screen, 48 h (100 = growth as untreated, 0 = no growth, -100 = all killed)
SR leukemia = details: 10 µM unless noted
RPMI-8226 leukemia = details: 10 µM unless noted
OVCAR-8 ovarian = details: 10 µM unless noted
OVCAR-5 ovarian = details: 10 µM unless noted
OVCAR-4 ovarian = details: 10 µM unless noted
SK-OV-3 ovarian = details: 10 µM unless noted
OVCAR-3 ovarian = details: 10 µM unless noted
HS 578T breast = details: 10 µM
NCI/ADR-RES ovarian = details: 10 µM unless noted
BT-549 breast = details: 10 µM unless noted
MDA-MB-435 melanoma = details: 10 µM unless noted
SW-620 colon = details: 10 µM unless noted
MCF7 breast = details: 10 µM unless noted
HCT-116 colon = details: 10 µM unless noted
HCC-2998 colon = details: 10 µM unless noted
KM12 colon = details: 10 µM unless noted
IGROV1 ovarian = details: 10 µM unless noted
T-47D breast = details: 10 µM unless noted

Row | Compound | growth (SR leukemia) | growth (RPMI-8226 leukemia) | growth (OVCAR-8 ovarian) | growth (OVCAR-5 ovarian) | growth (OVCAR-4 ovarian) | growth (SK-OV-3 ovarian) | growth (OVCAR-3 ovarian) | growth (HS 578T breast) | growth (NCI/ADR-RES ovarian) | growth (BT-549 breast) | growth (MDA-MB-435 melanoma) | growth (SW-620 colon) | growth (MCF7 breast) | growth (HCT-116 colon) | growth (HCC-2998 colon) | growth (KM12 colon) | growth (IGROV1 ovarian) | growth (T-47D breast)
1 | O=NN(CC(=O)NNc1ccccc1)CC(=O)NNc1ccccc1 | 74.3% | 55.4% | 67.7% | 74.5% | 70.8% | 101% | 86.9% | 94.2% | 40.7% | 103% | 30.5% | 31.1% | 69.5% | 57% | 68.9% | 37.9% | – | –
2 | CCN(CC)Cc1cc(Nc2ccnc3cc(Cl)ccc23)cc(-c2ccc(Cl)cc2)c1O | -22.7% (active) | 6% (active) | 9.58% (active) | 54.2% | – | 48.1% | -44.1% (active) | – | 19.9% | 25.4% | 35.4% | 12.3% | 14.8% | 43.4% | 64.3% | 34.5% | -6.07% (active) | 50.9%
3 | Cc1ccc(/C=C/C(=N/N=C(N)N)c2ccccc2)cc1 | -9.62% (active) | 11.1% | 24.6% | 54.4% | – | 9.84% (active) | -28.6% (active) | -5.3% (active) | 35.2% | 47.7% | -16.9% (active) | 25.9% | 11.6% | 20.1% | 20.9% | 14.8% | 43.1% | 40.9%
4 | COc1cc(C2=NOC(c3cc(OC)c(OC)c(OC)c3)C2)ccc1OCCCCOc1cc2c(cc1OC)C(=O)N1CCC[C@H]1C=N2 (some centres not stated) | -24.8% (active) | -27.3% (active) | – | 9.04% (active) | -35.6% (active) | 10.4% | -34.1% (active) | -10.4% (active) | 18.4% | -96.8% (active) | -74.1% (active) | -31.7% (active) | -5.09% (active) | 2.63% (active) | -57.4% (active) | -24.3% (active) | -3.57% (active) | -11.9% (active)
5 | CSC(=S)N/N=C(\C)c1ccccn1 | -3.68% (active) | 12% | 14.6% | 27.1% | – | 30.2% | 5.95% (active) | 38.1% | 12.8% | 28.8% | 35.8% | 29.5% | 7.66% (active) | 9.68% (active) | 28% | 19.9% | 19.4% | 21.8%
6 | COc1ccc(NC(=O)/C=C/c2ccc(Cl)c(Cl)c2)cn1 | 95.2% | 49.7% | – | 84.6% | 20.5% | 101% | 96.6% | 92.6% | 1.03% (active) | 67.1% | 91.1% | 104% | 71.7% | 84.8% | 118% | 78.2% | 67.8% | 71%
7 | Clc1ccc(Nc2ncnc3c2sc2ncccc23)c(Cl)c1 | 9.78% (active) | 30% | – | 59.5% | 84.9% | 25.5% | 55.5% | 95.8% | 15% | 44.6% | 36.3% | 47.9% | 18.4% | 27.6% | 59.6% | 50.8% | 70.4% | 36.7%
8 | CCCC(CCC)NCC(O)c1cc(-c2ccc(C(F)(F)F)cc2)nc(C(F)(F)F)c1 (configuration not stated) | -61.4% (active) | -37.7% (active) | -62.8% (active) | -37.9% (active) | – | 52.3% | -83.1% (active) | -45.5% (active) | -53.9% (active) | 48.2% | -48.1% (active) | -56.6% (active) | -85.1% (active) | -70.8% (active) | – | -85.4% (active) | -22.9% (active) | -80.5% (active)
9 | COc1cc2c(cc1OC)C(=O)OC2 | 106% | 367% | 101% | 100% | 108% | 124% | 110% | 109% | 119% | 118% | 103% | 104% | 105% | 111% | 118% | 113% | – | 98.5%
10 | COc1ccccc1/C=N\NC(=S)Nc1ccc(F)cc1 | 28.6% | 79.8% | 78.7% | 94.1% | – | 89.2% | 69.7% | 70.3% | 38.4% | 73.3% | 1.12% (active) | 37.5% | 60.5% | 68.7% | 66.5% | 51.4% | 72.1% | 72.5%
11 | O=C(c1ccccc1)N(CCCCl)C(=O)N(CCCCl)C(=O)c1ccccc1 | 101% | 88.1% | 97.2% | 87% | – | 84.5% | 93.7% | 93.9% | 91.1% | 103% | 89.6% | 89.8% | 119% | – | 95.3% | 88.3% | 90.7% | 93.1%
12 | CCN(CC)CCCNc1cccc2c(C)cc(OC)nc12 | 78.3% | 92.3% | 97.9% | 95.5% | – | 106% | 99.9% | 96.4% | 95.9% | 87.4% | 115% | 102% | 84.8% | 95.1% | 90.2% | 100% | 89.5% | 98.7%
13 | Cc1nn(-c2ccc(Cl)cc2)c(=O)n1CCN1CCOCC1 | 95.3% | 83.1% | 116% | 92.4% | 93.4% | 42.8% | 79.2% | 42.7% | 75.9% | 61.5% | 84.9% | – | 73.4% | 29.5% | 91.3% | 81.3% | – | 78.3%
14 | COc1ccccc1NC(=O)OCC12COCN1COC2 | 93.8% | 99.8% | – | 96.4% | 105% | 105% | 116% | 110% | 107% | 117% | 102% | 101% | 92.4% | 113% | 116% | 107% | 109% | 102%
15 | CC1=NN(c2cccc(S(N)(=O)=O)c2)C(=O)C1 | 107% | 271% | 107% | 89.9% | 99.4% | 91.3% | 96.3% | 86.6% | 95.2% | 109% | 94.6% | 94.8% | 90.4% | 104% | 96.1% | 107% | – | 84.2%
16 | Cc1cc(Cl)c2ccc(N(C)C)cc2n1 | 87.3% | 97% | – | 105% | 105% | 97.4% | 104% | 96.9% | 104% | 111% | 102% | 99.5% | 92.1% | 105% | 101% | 104% | 106% | 90.7%
17 | C/C(=C\C(=N\N=C(N)N)c1ccc(Cl)cc1)c1ccc(Cl)cc1 | -67.9% (active) | -40.2% (active) | -80.9% (active) | -75.5% (active) | – | -22.4% (active) | -87.7% (active) | -50.9% (active) | -69.6% (active) | -84.1% (active) | -62.9% (active) | -72.7% (active) | -78.4% (active) | -85.9% (active) | -87.3% (active) | -88.2% (active) | -60.6% (active) | -79.6% (active)
18 | OC(c1cc2c(Cl)cc(Cl)cc2c2cc(C(F)(F)F)ccc12)C1CCCCN1 (configuration not stated) | -63.5% (active) | -44.8% (active) | -61% (active) | -78.5% (active) | – | -18.3% (active) | -86% (active) | -56.1% (active) | -60.4% (active) | 50.4% | -65.5% (active) | -74.4% (active) | -75.7% (active) | -85.9% (active) | – | -84.6% (active) | -67.9% (active) | -78.5% (active)
19 | c1ccc(C(CC2=NCCCN2)c2ccccc2)cc1 | 103% | 116% | 101% | 95.9% | – | 95.5% | 117% | 95.7% | 101% | 95.1% | 94% | 100% | 94.1% | 97.3% | 102% | 99.7% | 108% | 101%
